Sampled rows, rich in hits. Any-hit rate of the full collection: about 3.5%.
Sm TGR inh: qHTS Assay for the Inhibitors of Schistosoma Mansoni Peroxiredoxins. AID 485364, 2010. Schistosoma mansoni thioredoxin glutathione reductase (TGR), Q962Y6. 360,000 tested, 3% active. Potency, µM (highest dose often 114 µM), for the others: at the top dose activity change, negative = inhibition, usual class: inhibitors. purified TGR, DTNB reduction, TNB absorbance 405 nm; note: potency is the fitted concentration of half-maximal effect; % is set by controls: 0 for no effect and ±100 for the full control effect; nearly all actives have a fitted effect of over 60% in size
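TGR 20 nM + NADPH 100 uM (dispensed conc.), cpd preinc 15 min RT; start with NADPH (500 uM addition) then DTNB (15 mM addition). Kinetic TNB absorbance, 405 nm filter. Four-parameter Hill fit across titration.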
LmPK inh: qHTS Assay for Inhibitors of Leishmania Mexicana Pyruvate Kinase (LmPK) | 290,000 tested, 0.37% active | purified LmPK, Kinase-Glo ATP luminescence, 1 h | Q27686 | AID 1721, 2009 | Potency, µM (series often up to 57.5 µM), without a hit: at the top dose activity change, negative = inhibition, actives largely listed as inhibitors; note: potency is the fitted concentration of half-maximal effect; % is set by controls: 0 for no effect and ±100 for the full control effect
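Pyruvate kinase activity monitored as ATP production (luciferase luminescence). Conditions: 0.1 nM enzyme, 0.5 mM PEP, 0.1 mM ADP, 1 h, RT; normalized against uninhibited and no-enzyme wells.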
Giardia FBPA inh: qHTS Assay for Inhibitors of Fructose-1,6-bisphosphate Aldolase from Giardia Lamblia; A8B2U2; AID 2451, 2010; 290,000 tested, 0.71% active; Potency, µM (doses to about 59.6 µM), inactives show top-dose activity, negative = inhibition, actives largely listed as inhibitors; purified Giardia FBPA; note: potency is the fitted concentration of half-maximal effect; % is set by controls: 0 for no effect and ±100 for the full control effect; nearly all actives have a fitted effect of over 55% in size
Target sequence (A8B2U2 whole entry, looked up): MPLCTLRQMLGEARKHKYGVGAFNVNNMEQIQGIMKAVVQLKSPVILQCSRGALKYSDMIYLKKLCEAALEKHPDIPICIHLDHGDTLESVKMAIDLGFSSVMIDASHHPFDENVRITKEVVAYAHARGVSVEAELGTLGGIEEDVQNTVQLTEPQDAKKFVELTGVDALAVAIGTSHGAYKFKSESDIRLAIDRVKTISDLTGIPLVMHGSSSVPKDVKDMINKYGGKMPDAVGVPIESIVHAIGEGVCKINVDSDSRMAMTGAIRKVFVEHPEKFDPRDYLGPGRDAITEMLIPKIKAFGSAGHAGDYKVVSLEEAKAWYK
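Giardia FBPA (40 nM reagent) was preincubated 10 min at RT with compound (up to 57.5 uM final), then substrate plus GAPDH/TPI/NAD/arsenate coupling system with diaphorase/resazurin was added; resorufin fluorescence (525/598 nm) was read after 20 min.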
TbPYK inhibitor: qHTS of Trypanosoma Brucei Inhibitors. pyruvate kinase (Trypanosoma brucei), Q57TT1. TbPYK enzyme, Kinase-Glo Plus ATP luminescence, 45 min. Potency, µM (series often up to 76.8 µM), for the others: at the highest dose activity, negative = inhibition, actives largely listed as inhibitors. 410,000 tested, 0.12% active. AID 624173, 2012; note: potency is the fitted concentration of half-maximal effect; % is set by controls: 0 for no effect and ±100 for the full control effect; nearly all actives have a fitted effect of over 50% in size
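T. brucei PYK with substrate was exposed to pin-transferred compounds across a concentration series, then started with 130 uM ADP (final). After 45 min at room temperature, Kinase-Glo Plus luminescence was read, normalized and curve-fitted.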
RE007 growth inh: qHTS Assay for Inhibitors of the HIV-1 protein Vpr. S. pombe RE007 Vpr strain, BacTiter-Glo ATP luminescence, 24 h. Potency, µM (titrated, usually from 92.2 µM), for inactives: at the highest dose activity change, negative = less growth, actives largely listed as inhibitors. 360,000 tested, 0.21% active; active = well fitted falling curve with a large enough effect; inconclusive = small, poorly fitted or top-dose-only effect; inactive = no such curve, though single readings can be large or run the other way; note: potency is the fitted concentration of half-maximal effect; % is set by controls: 0 for no effect and ±100 for the full control effect; nearly all actives have a fitted effect of over 50% in size
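Fission yeast strain RE007, carrying one chromosomally integrated HIV-1 vpr copy, was seeded at OD 0.01 in PMG+AL medium with 23 nL pinned compound. After 24 h at 30 °C and 99% humidity, viability was read by BacTiter-Glo luminescence.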
NS1 function inh: qHTS Assay for Inhibitors of Influenza NS1 Protein Function; AID 2326, 2010; 270,000 tested, 0.4% active; Potency, µM (series often up to 46.1 µM), for inactives: top-dose activity, positive = more growth; calls by dose curve; note: potency is the fitted concentration of half-maximal effect; actives are rising curves; nearly all actives have a fitted effect of over 50% in size
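Growth recovery, yeast-based: influenza A NS1 expressed in S. cerevisiae causes slow growth, and suppressors are detected by OD600. The parent strain without NS1 is used as positive control.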
Flu NS1 inh: Assay for Inhibitors of Influenza NS1 Protein Function: Hit Validation | shares compounds with NS1 function inh | influenza NS1 function cell assay, 15-point titration | activity change, negative = inhibition, % at 32.9 µM | 1,400 tested, under 10 active | AID 492980, 2010; calls by dose curve; note: 0% is about no effect
PR8 titer: Assay for Inhibitors of Influenza NS1 Protein Function: Influenza virus replication assay in MDCK cells infected with virus A/PR/8/34; shares compounds with NS1 function inh; MDCK infected influenza A/PR/8/34, virus titer TCID50; active compounds read low; virus titer (log TCID50), log10 TCID50 at 5 µM; 95 tested, 30% active; AID 504647, 2011; call rule not given here
* marks the source's active call; other numbers are inactive results; ? = inconclusive; / = no result shown; [ ] = remark or other dose. Unless noted, calls come from the whole dose curve; as a rule, active = well fitted curve in the direction sought with a large enough effect; inconclusive = small, poorly fitted or top-dose-only effect, or another doubt; inactive = no such curve, though single readings can be large; an effect the other way counts as inactive or inconclusive.

SMILES | Sm TGR inh | LmPK inh | Giardia FBPA inh | TbPYK inhibitor | RE007 growth inh | NS1 function inh | Flu NS1 inh | others
CN(C)c1ccc(NC(=O)CSCc2nc3c(nnn3Cc3ccc(F)cc3)c(=O)[nH]2)cc1 | 45µM* | ? | ? | -16% | -25% | 6.3µM* | -5 | PR8 titer=7.7
NNC(=O)CN1C(c2ccccc2Br)=Nc2ccc(Br)cc2C1c1ccccc1 (stereo not drawn) | 15% | 7% | ? | 4% | 1% | 4.5µM* | -2 | PR8 titer=8.3
O=C(CN1CCOCC1)NN=Cc1ccc([N+](=O)[O-])o1 | / | / | / | 1% | -15% | / | /
O=C(Nc1ccc(Oc2ccc(NC(=O)c3ccco3)c(NC(=O)c3ccco3)c2)cc1)c1ccco1 | -21% | 1% | -1% | -8% | 1% | 8.9µM* | 12 | PR8 titer=7.7
Cc1cc(C)cc(NC(=O)CSc2nc3c(oc4ccccc43)c(=O)n2-c2ccccc2)c1 | -4% | 3% | -6% | -9% | -1% | 5µM* | ?
Cc1cc(-c2nnc3n2N=C(c2ccc(-c4ccccc4)cc2)CS3)n[nH]1 | 1% | 2% | 0% | -8% | 27% | 3.2µM* | ?
COC(=O)c1ccc(OCC2c3cc(OC)c(OC)cc3CCN2C(=O)Cc2ccc(OC)cc2)cc1 (stereo not drawn) | 4% | / | / | 1% | / | / | /
CC(/C=C/c1ccc(N(C)C)cc1)=N/N=C1/NC(=O)CC(C(=O)Nc2ccc(Cl)cc2)S1 (stereo not drawn) | -20% | 1% | 7% | -7% | -9% | 10µM* | -14
CCC(C)c1c(O)nc(SCC(=O)c2ccccc2)[nH]c1=O (stereo not drawn) | 1% | -1% | -4% | 4% | -9% | 4.5µM* | 2
COC(=O)c1cc(NC(=O)C2(S(=O)(=O)c3ccc(Cl)cc3)CC2)cc(C(=O)OC)c1 | 0% | 5% | -5% | 3% | 1% | 11µM* | 3
CCC(C(=O)NCCN1CCN(C)CC1)n1c(C)c2cnn(-c3ccccc3)c(=O)c2c1C (stereo not drawn) | 0% | 0% | -6% | -6% | 32% | ? | 0
O=C(CSc1nnnn1Cc1ccccc1)c1ccc(F)cc1 | 3% | 6% | -2% | -10% | 7% | 7.9µM* | 25
CCCN(CCC)C(=O)c1nn(C)c2c1CSc1ccc(C)cc1-2 | 6% | / | / | -8% | / | / | /
O=S(=O)(c1ccc2ccccc2c1)N1CCN(C(=S)Nc2ccc(F)cc2)CC1 | -1% | -4% | 0% | 3% | 14% | 11µM* | -15
O=C(c1ccc2c(=O)n(CC3CCCO3)c(=S)[nH]c2c1)N1CCN(c2ccccc2)CC1 (stereo not drawn) | 8% | 4% | -24% | 0% | 26% | ? | 0
COc1ccc(CNC(=O)CC(C)n2nc(C)cc2C)cc1 (stereo not drawn) | 4% | / | / | -6% | / | / | /
CCCN(CC(=O)Nc1ccccc1C)C(=O)COc1c(C)cccc1C | -6% | / | / | -2% | -2% | / | /
O=C(/C=N/O)NCCCN1CCOCC1 | 8% | 8% | -21% | 5% | / | ? | 1
COc1cc(-c2noc(-c3ccc(NCc4ccco4)c([N+](=O)[O-])c3)n2)cc(OC)c1OC | -18% | / | / | -2% | / | / | /
COc1cccc(NC(=O)Cc2nnc(SCC(=O)c3ccccc3)n2C)c1 | -14% | 0% | -4% | -5% | -5% | 7.9µM* | -5
Oc1ccccc1Nc1ccccn1 | 0% | -1% | 1% | 5% | 11% | ? | 1
O=C(CN(Cc1ccc(Br)cc1)S(=O)(=O)c1ccccc1)NCc1cccnc1 | 16% | -4% | -11% | -11% | 17% | 1% | /
O=c1cc(N2CCc3ccccc32)[nH]c(=O)n1-c1ccc(Br)cc1 | -5% | 1% | ? | -3% | 3% | 6.3µM* | 22
Cc1ccc(C)c(N2CCN(C(=O)C3CCN(S(=O)(=O)c4cccc5nsnc45)CC3)CC2)c1 | 11% | -2% | -5% | 5% | 0% | ? | -14 | PR8 titer=8.5
CN1C(=O)N(C)C(=O)C2(Cc3cc(N)ccc3N3CCN(c4ccccc4F)CC32)C1=O (stereo not drawn) | ? | 3% | -6% | / | / | -2% | /
SMILES | Sm TGR inh | LmPK inh | Giardia FBPA inh | TbPYK inhibitor | RE007 growth inh | NS1 function inh | Flu NS1 inh | others
Cc1ccc(NC(=S)N2CCN(Cc3ccccc3)CC2)c(C)c1 | -9% | 3% | -5% | -9% | -12% | ? | -16
Cc1[nH]n(-c2cccc3ccccc23)c(=O)c1/C=N/c1sc2c(c1C#N)CCC2 | 0% | 9% | 0% | -6% | -12% | 2.2µM* | -9 | PR8 titer=8.5
COc1ccccc1/C=N/NC(=O)c1[nH]c(C)c(C(=O)N/N=C/c2ccccc2OC)c1C | 9% | 7% | 3% | 0% | 14% | ? | ?
CCCNC(=O)C1CCC(Cn2c(=O)c3sccc3n(CC(=O)NCc3cccc(OC)c3OC)c2=O)CC1 (stereo not drawn) | -6% | / | / | 5% | / | / | /
CCCCCCCCCCOCC(O)CN (stereo not drawn) | / | / | / | 3% | / | / | /
Cc1ccc(CNC(=O)C(=O)NCC(c2ccco2)S(=O)(=O)c2ccc(C)cc2)cc1 (stereo not drawn) | -23% | / | / | 3% | / | / | /
CC(/C=C/c1ccc(N(C)C)cc1)=N\N=C1\NC(=O)CC(C(=O)Nc2ccccc2)S1 (stereo not drawn) | 2% | -1% | 5% | 1% | 25% | 7.9µM* | -13
CCOC(=O)c1c(C)[nH]c(C(=O)CN2C(=O)NC(C)(c3ccc4ccccc4c3)C2=O)c1C (stereo not drawn) | 6% | -3% | -9% | 3% | 1% | ? | -6
COc1cc(NC(=O)c2nnn(CC(=O)Nc3cc(C)ccc3C)c2N)cc(OC)c1 | -2% | / | / | 0% | / | / | /
O=C1CCCC2=C1C(c1ccc(Br)cc1)c1c([nH]c(=S)[nH]c1=O)N2 (stereo not drawn) | -4% | -2% | -6% | -28% | 36% | 6.3µM* | 13
O=c1cc(-c2ccc(F)cc2)[nH][nH]1 | 6% | 0% | -3% | -1% | 6% | 13µM* | 20

Source: PubChem (National Center for Advancing Translational Sciences (NCATS))
